The values below come from PubChem BioAssay AID1739 (National Center for Advancing Translational Sciences (NCATS), 2009).

Records with an inconclusive call do not appear. Activity calls are given as the source filed them. Calls follow the shape of the dose curve; as a rule, active = well fitted inhibition curve with a large enough effect; inconclusive = small, poorly fitted or top-dose-only effect; inactive = flat fitted curve, though single readings scatter.

The nature of the experiment: Counterscreen Assay for Enhancers of SMN2 Splice Variant Expression: Modulation of SMN1 Expression. Particulars: HEK293 SMN1-luciferase reporter, luminescence, 30-36 h; series mostly up to 22.8 µM; activity change, negative = inhibition: at the top concentration. The text has this:
NIH Chemical Genomics Center [NCGC] NIH Molecular Libraries Probe Production centers Network [MLPCN] MLPCN Grant: R03 MH084179-01 Assay Submitter (PI): Elliot Androphy NCGC Assay Overview: Spinal muscular atrophy (SMA) is caused by insufficient levels of the survival motor neuron protein SMN. The SMN locus on chromosome 5q13 contains two inverted copies of SMN called SMN1 and SMN2 which are 99% identical at the amino acid level. SMN1 is a fully functional protein and SMN2 skips exon 7 90% of the time. Skipping of exon 7 produces non-functional protein product. 10% of the SMN2 protein includes exon 7 and is fully functional. In the SMA disease state, mutations in the SMN1 locus are the cause of the disease state. Because only 10% of SMN2 is of the fully functional form, it is not sufficient to overcome the deficiency produced by the loss of the SMN1 product. A therapy that either increase the amount of SMN2 product made or to increase the inclusion of exon 7 has been proposed for the treatment of SMA. We have designed an assay to identify small molecules that can increase the amount of functional SMN2 product by appending a luciferase reporter gene after the native SMN2 gene, such that inclusion of exon 7 in the expressed product places the luciferase sequence in frame, thus generating functional luciferase enzyme. As a counterscreen for nonspecific modulators of expression, we have run compounds through a similar assay that measures expression of an SMN1-luciferase chimera.
NCGC Assay Protocol Summary: This screen utilizes a luciferase reporter gene assay, combining the promoter with the major portion of the native SMN1 cDNA (exons 1 -7, intron 8 , exon 8 fused to luciferase) stably expressed in HEK293 cells. Compounds that increase luciferase signal presumably enhance expression of the functional SMN1 splice variant. Passaging media contained DMEM w/ glutamax (+phenol red) 10% FCS, 1x pen/strep, 200 ug/ml hygro, 1x sodium pyruvate. Assay media contained DMEM w/ glutamax (-phenol red) 10% FCS, 1x pen strep, 1x pyruvate Sequence, Parameter, Value, Description (1) Cells, 5 uL, 2000 cells/well, 1536 TC treated White solid bottom plate (2) Time, 10-12 hours, 37C 5% CO2 (3) Compound, 23 nl, MLSMR Library (4) Control Compound, 23 nL, Sodium butyrate st 4.5mM (final) conc (5) Time, 30-36 hours, 37C 5% CO2 (6) Reagent, 3 ul, One Glo (TM) from Promega (7) Time, 5-15 minutes, Room temp (8) Detector, Viewlux: luminescent read, 60 second integration, high speed 2x binning Keywords: Spinal muscular atrophy, SMA, SMN2, high throughput screening, MLSMR, MLPCN, NIH Roadmap, qHTS and NCGC
Take `OCCCNc1nc(-c2ccc(Br)cc2)nnc1-c1ccc(Cl)cc1`: the “activity change, negative = inhibition” value was -28.5% (inactive).

Consider `O=C(NCCc1cn2ccsc2n1)c1cccs1`, for which the “activity change, negative = inhibition” value is -7.46% [at 46.1 µM] (inactive).

Take `COc1ccc(-c2csc(N3CCC(c4ccccc4)CC3)n2)cc1`: the “activity change, negative = inhibition” value was -4.14% (inactive).

On to `O=C(Nc1ccc([N+](=O)[O-])cc1Cl)c1cc(Cl)ccc1O`, for which the Potency was 0.708 µM (active).

With `Cc1ccc(C2c3c(oc4ccccc4c3=O)C(=O)N2CCCN2CCOCC2)o1` (stereo not given), the “activity change, negative = inhibition” value was -11.8% [at 46.1 µM] (inactive).

Turning to `OCCCNc1nc(-c2ccc(Cl)cc2)nnc1-c1ccccc1`, the “activity change, negative = inhibition” value was 5.49% (inactive).

Consider `Cc1[nH]c2ccccc2c1-c1nc(-c2ccc(Cl)cc2)nnc1-c1ccccc1`, for which the “activity change, negative = inhibition” value was -7.98% (inactive).

As for `CCOC(=O)c1c(-c2cccc(C)c2)csc1NC(=O)c1c(-c2ccccc2)noc1C`, the Potency was 0.355 µM (active).

Turning to `CCCc1sc(N2CCCC(C(N)=O)C2)nc1-c1ccccc1` (stereo not given), the “activity change, negative = inhibition” value was -5.38% (inactive).

Regarding `O=C(NCCCNCCCNC(=O)c1ccccn1)c1ccccn1`, the “activity change, negative = inhibition” value is 24.4% [at 46.1 µM] (inactive).

As for `O=C1CCC(C(=O)Nc2cccc3ccccc23)N1` (stereo not given), the “activity change, negative = inhibition” value is -6.36% [at 46.1 µM] (inactive).

For the compound `O=C(NCc1cccs1)C(=O)NCC1OCCCN1S(=O)(=O)c1ccccc1` (stereo not given), the “activity change, negative = inhibition” value was 8.45% [at 46.1 µM] (inactive).

As to `CC(C)Nc1nc(-c2ccccc2)nnc1-c1ccccc1`, the “activity change, negative = inhibition” value was -4.5% (inactive).

For `Clc1ccc(-c2nnc(-c3ccccc3)c(N3CCSCC3)n2)cc1`, the “activity change, negative = inhibition” value was -5.45% (inactive).

For the compound `Cn1c(C(=O)NCc2cccs2)cc2oc3ccccc3c21`, the Potency was 3.16 µM (active).

With `O=C(Cc1c(F)cccc1Cl)N1CCN(C(=O)c2ccco2)CC1`, the “activity change, negative = inhibition” value is -8.45% [at 46.1 µM] (inactive).

Consider `c1coc(CNc2ncnc3nc[nH]c23)c1`, for which the “activity change, negative = inhibition” value is -14.9% [at 46.1 µM] (inactive).

Turning to `Fc1ccc(Oc2nc(-c3ccccc3)nnc2C(F)(F)F)cc1`, the “activity change, negative = inhibition” value is 7.18% (inactive).

With `Brc1ccc(-c2nnc(-c3ccccc3)c(N3CCSCC3)n2)cc1`, the “activity change, negative = inhibition” value was 14.9% (inactive).

For `COc1nc(-c2ccc(Cl)cc2)nnc1C`, the “activity change, negative = inhibition” value is -25.9% (inactive).

On to `CCCSc1nnc(Sc2nnnn2-c2ccccc2)s1`, for which the Potency was 7.08 µM (active).

Consider `Cc1ccc(-c2nnc(-c3ccccc3)c(-c3ccccc3)n2)cc1`, for which the “activity change, negative = inhibition” value is -6.17% (inactive).

With `COc1ccc(CNC(=O)c2ccc(C(C)C)cc2)cc1`, the “activity change, negative = inhibition” value is -15.6% [at 46.1 µM] (inactive).

As for `Nn1c(SCC(=O)NCCC2=CCCCC2)nnc1C1CCCCC1`, the “activity change, negative = inhibition” value was 4.9% [at 46.1 µM] (inactive).

`Clc1nc(NCc2ccco2)c2[nH]cnc2n1`: the “activity change, negative = inhibition” value is -19.7% [at 46.1 µM] (inactive).

As for `CCCCOC(C)n1cc(F)c(=O)[nH]c1=O` (stereo not given), the “activity change, negative = inhibition” value was 10.5% (inactive).

For `NC(=O)C1(N2CCCCC2)CCN(c2nc(-c3ccccc3)cs2)CC1`, the “activity change, negative = inhibition” value is -20.9% (inactive).

For the compound `Clc1nc(NCC2CCCO2)c2[nH]cnc2n1` (stereo not given), the “activity change, negative = inhibition” value is -8.45% [at 46.1 µM] (inactive).

As to `O=c1[nH]c(=O)n(C2CCCO2)cc1Br` (stereo not given), the “activity change, negative = inhibition” value is 4.65% (inactive).

As to `CCC1=Nc2ccccc2-c2nnc(SC)nc2O1`, the “activity change, negative = inhibition” value is 8.48% (inactive).

`COC(=O)C1=C(C)NC(=O)/C1=C\c1cc(C)n(-c2ccccc2F)c1C`: the “activity change, negative = inhibition” value was -7.23% [at 46.1 µM] (inactive).

As to `FC(F)C(F)(F)C1=CC(c2cccs2)=NCCN1`, the “activity change, negative = inhibition” value is -7.36% [at 46.1 µM] (inactive).

With `COc1ccc(OC)c(-c2csc(N3CCC(c4ccccc4)CC3)n2)c1`, the “activity change, negative = inhibition” value was -26.4% (inactive).

As to `FC(F)(F)c1cccc(Oc2nc(-c3ccccc3)nnc2C(F)(F)F)c1`, the “activity change, negative = inhibition” value was -15.9% (inactive).

As for `O=[N+]([O-])c1ccc(-c2nnc(-c3ccccc3)c(N3CCOCC3)n2)cc1`, the “activity change, negative = inhibition” value was 3.38% (inactive).

For `CN(C)CCCN(C(=O)c1cccs1)c1nc(-c2ccccc2)cs1`, the “activity change, negative = inhibition” value was -16% (inactive).

For `CC(/C=C/C(=O)NO)=C\[C@@H](C)C(=O)c1ccc(N(C)C)cc1`, the Potency is 7.94 µM (active).

For the compound `O=C(O)c1cccc(COc2ccc(CO)cc2Cl)c1`, the Potency was 3.16 µM (active).

Consider `c1ccc(-c2nnc(-c3ccccc3)c(-c3c[nH]c4ccccc34)n2)cc1`, for which the “activity change, negative = inhibition” value is -2.82% (inactive).

Take `O=C(Nc1nc(-c2ccc3ccccc3c2)cs1)C1CCN(S(=O)(=O)c2cccs2)CC1`: the “activity change, negative = inhibition” value was -32.5% (inactive).
